Screening results deposited in PubChem by several laboratories.
PriA SSB inh – K. pneumoniae PriA-SSBct interaction inhibition | AlphaScreen SSBct-PriA binding, biotinylated peptide | inhibition, % at 33 µM | 430,000 tested, 0.6% active; in the data active = inhibition mostly above about 37%, no sharp cut-off; inactive = mostly below about 20%;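 note: plate controls were negative control peptide for no effect and reference peptide for full effect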
DUSP3 inh – blocks human VHR1 dual specificity phosphatase; P51452; recombinant VHR phosphatase, pNPP absorbance; inhibition, % at 13.3 µM; 290,000 tested, 0.52% active; AID 1654; in the data active = inhibition above about 50%
Target sequence (P51452 whole entry, looked up): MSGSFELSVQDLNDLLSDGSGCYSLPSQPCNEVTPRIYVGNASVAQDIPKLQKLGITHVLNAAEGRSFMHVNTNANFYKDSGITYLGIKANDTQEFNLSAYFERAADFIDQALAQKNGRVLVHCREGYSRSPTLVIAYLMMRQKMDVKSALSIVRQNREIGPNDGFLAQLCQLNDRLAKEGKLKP
3CLpro inhibitor – SARS-CoV 3CLpro protease inhibition; recombinant SARS-CoV 3CLpro, quenched FRET peptide cleavage; inhibition, % at 6 µM; 290,000 tested, 0.14% active; AID 1706; in the data active = inhibition above about 12%
CCHFV vOTU inh – blocks the CCHF virus ovarian tumor domain protease | CCHFV vOTU protease, Pep-AMC fluorescence | 370,000 tested, 0.55% active | inhibition, % at 11.5 µM | AID 651958; in the data active = inhibition above about 30%; note: 0% = vehicle wells with enzyme and 100% = no enzyme wells
Mtb hypoxia rep – inhibitors of hypoxia-regulated fluorescent reporter in Mycobacterium tuberculosis; M. tuberculosis hypoxia-regulated fluorescent reporter, fluorescence; fluorescence inhibition, % (concentration not given with the values); 300,000 tested, 0.1% active; in the data active = fluorescence inhibition mostly above about 23%, no sharp cut-off; inactive = mostly below about 17%
The depositor's hits bear a star; . = not tested or not shown; ! = a repeat was not active. An excerpt weighted towards active compounds, which were near 1.3% of everything screened.

SMILES	PriA SSB inh	DUSP3 inh	3CLpro inhibitor	CCHFV vOTU inh	Mtb hypoxia rep
CC1CCC(=NNc2ccc(C(F)(F)F)cc2[N+](=O)[O-])CC1 (stereo not given)	73*	-1	-3	-4	0
CCCC(CCC)=NNc1ccc(S(=O)(=O)Nc2ccccc2OC)cc1[N+](=O)[O-]	41*	-7	3	-1	-11
O=C(CSc1nnc(-c2ccccc2Cl)o1)N1CCCCC1	-17	2	1	-7	.
Brc1ccc(C=Nc2ccc(Nc3ccccc3)cc2)s1	88*	8	1	.	10
O=C1CC(c2cccs2)CC(=O)N1Cc1cc(F)ccc1F	-10	.	.	.	.
Cc1c(C=O)c(C=O)c(C)n1Cc1ccc(C(=O)O)cc1	-15	.	.	.	.
CN(C)c1ccc(CCNC(=O)COc2ccc(F)cc2)cc1	1	.	.	.	.
CCCCCCC[n+]1ccc(-c2cc[n+](CCCCCCC)cc2)cc1	-24	-2	3	-24	81*
Cc1cc(F)ccc1S(=O)(=O)NCc1cncc(-c2ccsc2)c1	-15	.	.	.	.
CCOc1cccc2cc(C(=O)Nc3cccc(-c4cn5nc(OC)ccc5n4)c3)c(=O)oc12	-3	.	.	.	.
CCOC(=O)C(C)n1cnc2c(oc3ccccc32)c1=O (stereo not given)	-2	51*	4	9	-4
O=C(Cn1nc(-c2ccc(F)cc2)ccc1=O)Nc1cc(C(F)(F)F)cc(C(F)(F)F)c1	-11	.	.	.	.
Fc1ccccc1-n1c(-c2ccc3ccccc3n2)n[nH]c1=S	-8	53*	6	-2	8
CC1CCN(S(=O)(=O)c2ccc3c(c2)N(CC(=O)NCCCN2CC(C)CC(C)C2)C(=O)CS3)CC1 (stereo not given)	-8	56*	3	-11	11
Clc1ccc2nc(N3CCNCC3)nc(-c3ccccc3)c2c1	-21	52*	1	-28	-43
CNc1ncnc2sc(-c3ccccc3)cc12	-13	52*	0	5	-1
Cc1ccccc1NC(=S)NCc1ccc2c(c1)cc(C)n2C	36	-7	0	-1	-3
CCOc1ccccc1-c1c2cc(O)c(=O)cc-2oc2cc(O)c(O)cc12	41	-9	1	.	37*
O=C(NCc1ccccc1Br)c1n[nH]nc1-c1ccccc1	-6	.	.	.	.
O=C(c1ccccc1)c1ccc(OCC(O)CNc2ccc(F)cc2)cc1 (stereo not given)	57*	.	.	.	.
O=C(Nc1c2c(nn1-c1ccc(F)cc1)C[S@@](=O)C2)c1cccs1	-9	.	.	.	.
O=C(CN(c1ccc(F)cc1)S(=O)(=O)c1ccc2c(c1)OCCO2)NCc1cccnc1	52*	13	3	-4	1
CCOC(=O)c1c(C)[nH]c(C(=O)OCC(=O)N(C)CC(=O)Nc2ccccc2Cl)c1C	-4	.	.	14	.
Cc1c(NC=C(Cl)C(=O)C(F)(F)F)c(=O)n(-c2ccccc2)n1C	3	.	.	.	.
C=CCN1CCN(C(=O)CSc2ccccc2)CC1	-9	57*	-2	-6	14
SMILES	PriA SSB inh	DUSP3 inh	3CLpro inhibitor	CCHFV vOTU inh	Mtb hypoxia rep
O=C(Nc1ccccc1)Nc1nc(C(=O)O)cs1	63*	.	.	.	.
Cc1c(C(=O)NCc2ccco2)oc2c1/C(=N\O)CCC2	-8	.	.	.	.
COc1ccc(-c2csc3ncnc(N4CCN(CCO)CC4)c23)cc1	1	57*	-1	-8	2
COc1cccc(N2C[C@@H](C(=O)Nc3c(C(=O)Nc4ccc5c(c4)OCCO5)oc4ccccc34)CC2=O)c1	69*	.	.	.	.
c1ccc(-c2csc(-c3ccncc3)n2)cc1	-1	52*	-1	5	-3
Cc1ccc(O)c(Nc2nc(-c3ccccc3)nc3ccccc23)c1	-8	6	-9	0	12
CS(=O)(=O)Nc1ccc(N2CCN(c3ccc(C(F)(F)F)cn3)CC2)nc1	-5	-18	2	5	6
CN(C(=O)c1ccc2c(=O)n3c(nc2c1)CCCCC3)c1ccccc1Cl	8	20	-2	-11	8
CCOC(=O)NCc1ccc2c(c1)cc(C)n2C	14	51*	-4	2	9
N#CCC(=O)NN=Cc1ccccc1OC/C=C/c1ccccc1	71*	.	.	.	4
COC(=O)C1=C(c2cccc(OCc3ccccc3)c2)C[C@@H]2CC[C@H]1N2C(=O)NCc1ccc(N(C)C)cc1	56*	.	.	1	.
Cc1ccc(S(=O)(=O)CCc2nnc(NC(=O)c3ccccn3)s2)cc1	85*	-4	2	.	.
O=C(Nc1ccccc1-c1nc2ccccc2[nH]c1=O)c1ccc(Br)o1	-5	.	.	.	.
CCOCC(=O)N1CCC(CSc2ccc(OC)cc2)CC1	0	.	.	.	.
CC(C)(C)NC(=O)C(c1ccncc1)N(Cc1cccs1)C(=O)Cn1nnc(-c2ccc(F)cc2)n1 (stereo not given)	10	53*	-3	9	.
Cc1nc(-c2ccccn2)n[nH]1	99*!	.	.	.	.
COc1ccccc1C(=O)NC(C)c1nc2ccccc2n1Cc1ccccc1F (stereo not given)	7	.	.	.	.
O=C(NCc1ccsc1)C(=O)Nc1ccc(F)c(Cl)c1	0	.	.	.	.
O=C(OCC#CCSc1nnc(-c2ccc(Br)cc2)o1)c1ccco1	-6	21	-5	-7	35*
COCC(=O)N1CCCc2ccc(NS(=O)(=O)CC34CCC(CC3=O)C4(C)C)cc21 (stereo not given)	36*	.	.	.	.
COC(=O)c1ccc2c(=O)n(CC(=O)NCc3ccccc3Cl)c(=S)[nH]c2c1	-11	.	.	.	.
CN1CCN(C(=O)CN(Cc2ccccc2)S(C)(=O)=O)CC1	-14	10	3	-12	0
O=C(NCCn1nc(C(F)(F)F)cc1C1CC1)c1cc(-c2ccccc2)on1	-11	.	.	.	.
CN(C)CCNc1oc(-c2cccc(Cl)c2)nc1C#N	3	51*	0	-35	6
CC(C)c1ccc2[nH]c3nc(SCC(=O)NC4CC4)nnc3c2c1	-15	25	3	2	-4
SMILES	PriA SSB inh	DUSP3 inh	3CLpro inhibitor	CCHFV vOTU inh	Mtb hypoxia rep
O=C(CCc1c[nH]c2ccccc12)OCC(=O)c1ccc(Cl)c(Cl)c1	-16	.	.	.	.
Cn1cc(S(=O)(=O)N2CCN(c3ccccc3F)CC2)c(=O)n(C)c1=O	-18	53*	-2	0	-1
Clc1nc(-c2ccccn2)nc2ccccc12	42	.	.	.	.
N#Cc1cccnc1N1CCC(CNS(=O)(=O)c2ccccc2Br)CC1	-18	.	.	.	.
O=C(Nc1ccc(Nc2ccc(-n3cccn3)nn2)cc1)c1ccc2c(c1)OCO2	32	.	.	.	.
COc1ccccc1C1NC=C([N+](=O)[O-])C=C1[N+](=O)[O-] (stereo not given)	45*	-5	2	4	5
Cc1ccc(S(=O)(=O)Nc2ccc(O)c3ncccc23)cc1	46*!	6	8	-6	.
Cc1onc(-c2ccccc2Cl)c1C(=O)NCCn1c(C)cc2ccccc21	87*	13	1	.	3
O=C(C[C@@H](C(=O)O)N1CCNCC1)Nc1ccc(Oc2ccccc2)cc1	-19	.	.	.	.
CC(COc1ccccc1)N1CCC(CO)(Cc2ccccc2)CC1 (stereo not given)	13	58*	5	6	6
